Results on ten compounds are retold here after PubChem BioAssay AID493036 (Sanford-Burnham Center for Chemical Genomics, 2011).

The nature of assay [1]: NTR1-driven beta-arrestin-GFP spot formation – imaging, U2OS cells, high content, primary screen (AID 493036).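 As to activation: 0% = DMSO without peptide and 100% = 100 nM NTR1 peptide.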 The settings on record: agonist mode, measured here: cell count, cytotoxicity flag, at 20 µM.
For assay [2], the target named is Neurotensin receptor type 1 (Homo sapiens) (UniProt P30989). Described as above. The settings on record: agonist mode, at 20 µM, stronger effect = higher value.

The structures appear in SMILES notation. In all, about 330,000 compounds went through this assay and about 560 (0.17%) were called active.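 The calls were made as follows: active = activation at or above 40% of the spot to cytoplasm intensity ratio, with at least 20 cells analyzed; inconclusive = wells under 20 cells, flagged as cytotoxic or low count; inactive = the rest.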 Only a selection was taken, and actives are over-represented in it overall.

Neurotensin receptor type 1 (Homo sapiens), sequence (P30989 whole entry, looked up): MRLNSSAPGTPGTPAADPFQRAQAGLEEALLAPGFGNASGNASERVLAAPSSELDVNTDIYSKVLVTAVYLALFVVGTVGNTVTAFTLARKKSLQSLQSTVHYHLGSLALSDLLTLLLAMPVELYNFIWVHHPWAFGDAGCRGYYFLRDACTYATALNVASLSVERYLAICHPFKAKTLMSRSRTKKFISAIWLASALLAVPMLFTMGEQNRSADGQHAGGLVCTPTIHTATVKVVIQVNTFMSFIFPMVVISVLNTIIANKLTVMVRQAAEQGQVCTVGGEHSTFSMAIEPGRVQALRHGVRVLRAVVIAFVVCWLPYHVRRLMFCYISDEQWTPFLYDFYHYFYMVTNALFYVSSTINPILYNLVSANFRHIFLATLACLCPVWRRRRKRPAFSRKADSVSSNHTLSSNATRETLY

Compound `O=C1NC(=O)N(Cc2ccco2)C(=O)/C1=C\c1ccc(-c2ccc(F)cc2)o1` yielded a cell count in assay [1] of 62 cells. The activation in assay [2] was 23.3% (inactive).
The like results for `O=C1NC(=O)N(c2ccccc2)C(=O)/C1=C/c1ccc([N+](=O)[O-])s1` were, in that order, 47 cells and -0.1% (inactive).
On the same counts, the results for `Cc1cccc(N2C(=O)NC(=O)/C(=C\c3cnn(-c4ccccc4)c3)C2=O)c1` are 57 cells and 45.7% (active).
On the same counts, the results for `COC(=O)C1=C(c2cc3ccccc3s2)C[C@@H]2CC[C@H]1N2C(=O)NCCO` are 97 cells and 0.3% (inactive).
As to `COc1cccc(N2C(=O)NC(=O)/C(=C\c3ccc([N+](=O)[O-])s3)C2=O)c1`, the cell count in assay [1] was 25 cells. Moreover, the activation in assay [2] was -0.6% (inactive).
On the same counts, the results for `O=C(O)COc1ccccc1/C=C1\C(=O)NC(=O)N(CCC2=CCCCC2)C1=O` are 52 cells and 0% (inactive).
The like results for `CC1CCCCN1Cc1cccnc1` (stereo not given) were, in that order, 41 cells and 1.8% (inactive).
In assay [1], `O=C1NC(=O)N(CCc2ccc(F)cc2)C(=O)/C1=C/C=C/c1ccccc1` showed a cell count of 50 cells. Moreover, in assay [2], the activation was 41.5% (active).
The like results for `COc1ccc(C(=O)C2CN(C)CC2C(=O)c2ccc(OC)cc2)cc1` (stereo not given) were, in that order, 41 cells and -0.1% (inactive).
On the same counts, the results for `O=C(CCCn1c(=O)[nH]c2cc(Cl)ccc2c1=O)N1CCC2(CC1)OCCO2` are 62 cells and 1.7% (inactive).
